# Data published in PubChem BioAssay.
# Calls of active or inactive are those of the source.
# Key:
# [1] = tested on: PRMT1 (protein arginine N-methyltransferase 1); test: small molecules binding arginine methyltransferase PRMT1 – biochemical, small-molecule microarray, 635 nm fluorescence, primary screen (AID 1088); settings: higher = more signal;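 also: binding of Prmt1 protein to compounds spotted on small-molecule microarray slides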
# [2] = growth effects on S. cerevisiae YJM789 – YJM789 clinical isolate, OD600, 24 h, basal, primary screen (AID 1089); settings: higher = more signal, called active from +8 up or from −8 down;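 also: growth of clinical yeast isolate S. cerevisiae YJM 789 seeded 1000 cells per well; test concentration not given here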
# [3] = S. pombe growth modifiers, basal conditions – strain 972, OD600, 24 h, no modulator, primary screen (AID 1090);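 also: basal condition with compound alone and no growth modifier present; test concentration not given here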; settings: S. pombe 972 growth, higher = more signal, called active from +8 up or from −8 down
# [4] = budding yeast growth modifiers under rapamycin – strain BY4716, OD600, 96 h, primary screen (AID 1091); also: test concentration not given here; settings: S. cerevisiae BY4716 + rapamycin, higher = more signal, called active from +8 up or from −8 down
# [5] = target: Torsin-1A-interacting protein 2 (Homo sapiens) (UniProt Q8NFQ8); test: small molecules binding lysate-expressed LULL1 – cell lysate, human LULL1 lysate, 635/667 nm fluorescence, primary screen (AID 1092); settings: small-molecule microarray, hLULL1 lysate binding, 635 nm fluorescence; higher = more signal;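 also: probe is lysate of COS7 cells overexpressing human LULL1; score merges per-feature 667 nm fluorescence with signal-to-noise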
# Chain of Torsin-1A-interacting protein 2 (Homo sapiens) (Q8NFQ8 whole entry, looked up): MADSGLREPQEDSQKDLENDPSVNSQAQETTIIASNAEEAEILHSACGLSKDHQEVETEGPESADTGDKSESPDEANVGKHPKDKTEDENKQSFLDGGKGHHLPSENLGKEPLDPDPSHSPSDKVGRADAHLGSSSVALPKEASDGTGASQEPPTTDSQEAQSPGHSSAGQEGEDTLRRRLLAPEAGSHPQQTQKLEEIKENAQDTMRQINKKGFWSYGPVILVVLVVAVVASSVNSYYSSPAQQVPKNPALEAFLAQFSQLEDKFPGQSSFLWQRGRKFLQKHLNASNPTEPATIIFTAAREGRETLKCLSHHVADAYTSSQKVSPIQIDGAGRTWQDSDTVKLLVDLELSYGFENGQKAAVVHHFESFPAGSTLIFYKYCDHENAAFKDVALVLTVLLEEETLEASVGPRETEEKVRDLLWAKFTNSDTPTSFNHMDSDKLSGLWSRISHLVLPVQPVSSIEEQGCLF
# [6] = optical density change of DRC41 E. coli – strain DRC41, OD650, 24 h, E. coli filamentation project, primary screen (AID 1093);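 also: MC1000 strain lacking acrAB efflux and sulA so SOS filamentation is blocked; test concentration not given here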; settings: E. coli DRC41 growth, higher = more signal, called active from +8 up or from −8 down
# [7] = probe aLefty2 binding to arrayed compounds – biochemical, biotinylated probe, 635/667 nm fluorescence, primary screen (AID 1094); settings: small-molecule microarray, higher = more signal;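 also: score merges spot fluorescence near 667 nm with spot signal-to-noise ratio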
# [8] = tested on: Noggin (protein binding on small-molecule microarray); test: small molecules binding Noggin protein – biochemical, 635/667 nm fluorescence, primary screen (AID 1095); settings: 635 nm fluorescence, higher = more signal;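 also: score merges 667 nm feature fluorescence with signal to noise over triplicate slides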
# [9] = target: Neurogenic locus notch homolog protein 3 (Homo sapiens) (UniProt Q9UM47); test: small molecules binding NOTCH3 protein – biochemical, 635/667 nm fluorescence, primary screen (AID 1096); settings: small-molecule microarray, 635 nm fluorescence, higher = more signal
# Chain of Neurogenic locus notch homolog protein 3 (Homo sapiens) (Q9UM47 whole entry, looked up): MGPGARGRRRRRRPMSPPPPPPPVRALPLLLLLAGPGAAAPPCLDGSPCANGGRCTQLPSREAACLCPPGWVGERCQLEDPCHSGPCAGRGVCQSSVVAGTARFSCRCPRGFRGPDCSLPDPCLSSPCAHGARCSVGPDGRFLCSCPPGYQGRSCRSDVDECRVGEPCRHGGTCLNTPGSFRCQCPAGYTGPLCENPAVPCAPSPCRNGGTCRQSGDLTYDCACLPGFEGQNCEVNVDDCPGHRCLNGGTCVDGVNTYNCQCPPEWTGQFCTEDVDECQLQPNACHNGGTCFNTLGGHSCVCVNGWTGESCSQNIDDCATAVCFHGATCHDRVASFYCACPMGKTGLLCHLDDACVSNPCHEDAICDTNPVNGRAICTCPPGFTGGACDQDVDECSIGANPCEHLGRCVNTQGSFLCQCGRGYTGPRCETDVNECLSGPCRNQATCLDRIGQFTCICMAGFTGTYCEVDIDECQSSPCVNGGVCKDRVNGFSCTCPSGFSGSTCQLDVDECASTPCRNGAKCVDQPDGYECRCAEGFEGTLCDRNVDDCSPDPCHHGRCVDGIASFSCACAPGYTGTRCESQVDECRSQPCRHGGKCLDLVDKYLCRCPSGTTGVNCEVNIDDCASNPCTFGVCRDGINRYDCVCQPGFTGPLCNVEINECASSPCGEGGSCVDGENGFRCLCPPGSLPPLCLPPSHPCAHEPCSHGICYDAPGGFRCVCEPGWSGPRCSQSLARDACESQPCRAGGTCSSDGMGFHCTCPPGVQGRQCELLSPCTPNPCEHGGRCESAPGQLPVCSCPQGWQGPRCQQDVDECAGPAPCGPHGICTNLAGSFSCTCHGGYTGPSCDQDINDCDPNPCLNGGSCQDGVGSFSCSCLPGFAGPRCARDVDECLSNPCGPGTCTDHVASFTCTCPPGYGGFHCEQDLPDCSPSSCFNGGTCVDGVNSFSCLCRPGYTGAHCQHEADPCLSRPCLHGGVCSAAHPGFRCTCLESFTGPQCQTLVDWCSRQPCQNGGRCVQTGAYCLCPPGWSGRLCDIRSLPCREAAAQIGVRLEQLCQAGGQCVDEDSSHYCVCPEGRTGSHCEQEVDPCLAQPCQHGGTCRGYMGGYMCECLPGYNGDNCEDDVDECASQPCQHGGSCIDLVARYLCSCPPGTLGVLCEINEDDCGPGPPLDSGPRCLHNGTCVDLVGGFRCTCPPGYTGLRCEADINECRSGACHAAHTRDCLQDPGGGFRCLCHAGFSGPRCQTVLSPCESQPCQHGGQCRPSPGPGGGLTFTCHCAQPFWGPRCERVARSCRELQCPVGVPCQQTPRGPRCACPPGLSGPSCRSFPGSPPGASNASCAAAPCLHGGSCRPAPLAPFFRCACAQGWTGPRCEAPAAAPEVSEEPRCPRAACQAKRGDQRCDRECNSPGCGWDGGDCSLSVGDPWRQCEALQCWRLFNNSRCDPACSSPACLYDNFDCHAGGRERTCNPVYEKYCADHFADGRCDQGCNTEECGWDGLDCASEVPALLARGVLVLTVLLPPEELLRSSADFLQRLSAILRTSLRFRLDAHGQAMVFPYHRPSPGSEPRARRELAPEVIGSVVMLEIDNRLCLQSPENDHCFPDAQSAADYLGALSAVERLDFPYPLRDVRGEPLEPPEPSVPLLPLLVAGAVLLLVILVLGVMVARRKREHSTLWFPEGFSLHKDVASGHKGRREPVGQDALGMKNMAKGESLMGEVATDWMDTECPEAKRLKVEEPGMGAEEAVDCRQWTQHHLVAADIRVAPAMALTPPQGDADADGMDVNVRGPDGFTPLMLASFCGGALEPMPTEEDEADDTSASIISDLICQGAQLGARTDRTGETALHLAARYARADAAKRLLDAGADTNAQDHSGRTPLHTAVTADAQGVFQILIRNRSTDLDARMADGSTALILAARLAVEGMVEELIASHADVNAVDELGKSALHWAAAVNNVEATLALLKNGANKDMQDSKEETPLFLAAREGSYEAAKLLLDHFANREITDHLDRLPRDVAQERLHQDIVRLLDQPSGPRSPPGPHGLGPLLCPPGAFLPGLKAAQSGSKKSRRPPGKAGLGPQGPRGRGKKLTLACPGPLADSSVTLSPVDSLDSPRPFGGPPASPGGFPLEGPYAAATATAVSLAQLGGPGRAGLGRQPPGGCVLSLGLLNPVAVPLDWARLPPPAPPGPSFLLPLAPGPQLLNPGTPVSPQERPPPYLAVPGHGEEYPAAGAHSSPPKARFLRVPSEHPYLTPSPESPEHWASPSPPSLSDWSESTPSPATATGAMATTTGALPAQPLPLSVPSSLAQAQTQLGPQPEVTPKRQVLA
# [10] = probe aEGFR binding to arrayed compounds – biochemical, biotinylated probe, 635/667 nm fluorescence, primary screen (AID 1097); settings: small-molecule microarray, higher = more signal;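 also: probe is a biotinylated anti-EGFR antibody binding compounds printed on slides; score combines fluorescence near 667 nm and signal to noise of each spot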
# [11] = tested on: Plasmodium falciparum Sir2 (PF13_0152, Sir2A); test: Plasmodium falciparum Sir2A binding compounds – biochemical, small-molecule microarray, 635 nm fluorescence, primary screen (AID 1098); settings: fluorescence 635 nm, higher = more signal;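 also: score merges spot fluorescence intensity with its signal-to-noise ratio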
# [12] = probe aDKK1 binding to arrayed compounds – biochemical, biotinylated probe, 635/667 nm fluorescence, primary screen (AID 1099); settings: small-molecule microarray, higher = more signal;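 also: score merges 667nm spot fluorescence with signal to noise across triplicate slides; reference of the scale not given here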
# [13] = probe aCHRDL2 binding to arrayed compounds – biochemical, biotinylated probe, 635/667 nm fluorescence, primary screen (AID 1100); settings: small-molecule microarray, higher = more signal
# [14] = change in splice reporter luminescence, either direction, cell-based, HEK293, spliceosome inhibition project, primary screen (AID 1101); settings: HEK293 splicing luciferase reporter, 24 h, higher = more signal, called active from +8 up or from −8 down;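 also: HEK293 cells carrying a splicing-competent luciferase reporter gene; test concentration not given here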
# [15] = target: Fibroblast growth factor 10 (Homo sapiens) (UniProt O15520); test: compounds binding fibroblast growth factor 10 – biochemical, small-molecule microarray, 635 nm fluorescence, primary screen (AID 1102); settings: FGF10 binding, fluorescence 635 nm, higher = more signal
# Chain of Fibroblast growth factor 10 (Homo sapiens) (O15520 whole entry, looked up): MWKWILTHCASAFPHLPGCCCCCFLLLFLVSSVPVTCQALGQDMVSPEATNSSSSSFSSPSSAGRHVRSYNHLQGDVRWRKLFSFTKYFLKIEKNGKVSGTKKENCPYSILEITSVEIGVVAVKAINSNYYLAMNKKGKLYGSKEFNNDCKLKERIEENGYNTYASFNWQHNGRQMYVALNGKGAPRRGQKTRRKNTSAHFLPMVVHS
# [16] = tested on: glycogen synthase kinase-3 (GSK3A per assay name; protocol says GSK3B); test: compounds binding glycogen synthase kinase-3 – biochemical, small-molecule microarray, 635 nm fluorescence, GSK3A, primary screen (AID 1103); settings: fluorescence 635 nm, higher = more signal; also: the record names both GSK3A and GSK3B
# [17] = target: Epidermal growth factor receptor (Homo sapiens) (UniProt P00533); test: compounds binding epidermal growth factor receptor – biochemical, small-molecule microarray, 635 nm fluorescence, primary screen (AID 1104); settings: EGFR binding, higher = more signal;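 also: score merges 667 nm emission intensity with spot signal to noise over triplicate slides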
# Chain of Epidermal growth factor receptor (Homo sapiens) (P00533 whole entry, looked up): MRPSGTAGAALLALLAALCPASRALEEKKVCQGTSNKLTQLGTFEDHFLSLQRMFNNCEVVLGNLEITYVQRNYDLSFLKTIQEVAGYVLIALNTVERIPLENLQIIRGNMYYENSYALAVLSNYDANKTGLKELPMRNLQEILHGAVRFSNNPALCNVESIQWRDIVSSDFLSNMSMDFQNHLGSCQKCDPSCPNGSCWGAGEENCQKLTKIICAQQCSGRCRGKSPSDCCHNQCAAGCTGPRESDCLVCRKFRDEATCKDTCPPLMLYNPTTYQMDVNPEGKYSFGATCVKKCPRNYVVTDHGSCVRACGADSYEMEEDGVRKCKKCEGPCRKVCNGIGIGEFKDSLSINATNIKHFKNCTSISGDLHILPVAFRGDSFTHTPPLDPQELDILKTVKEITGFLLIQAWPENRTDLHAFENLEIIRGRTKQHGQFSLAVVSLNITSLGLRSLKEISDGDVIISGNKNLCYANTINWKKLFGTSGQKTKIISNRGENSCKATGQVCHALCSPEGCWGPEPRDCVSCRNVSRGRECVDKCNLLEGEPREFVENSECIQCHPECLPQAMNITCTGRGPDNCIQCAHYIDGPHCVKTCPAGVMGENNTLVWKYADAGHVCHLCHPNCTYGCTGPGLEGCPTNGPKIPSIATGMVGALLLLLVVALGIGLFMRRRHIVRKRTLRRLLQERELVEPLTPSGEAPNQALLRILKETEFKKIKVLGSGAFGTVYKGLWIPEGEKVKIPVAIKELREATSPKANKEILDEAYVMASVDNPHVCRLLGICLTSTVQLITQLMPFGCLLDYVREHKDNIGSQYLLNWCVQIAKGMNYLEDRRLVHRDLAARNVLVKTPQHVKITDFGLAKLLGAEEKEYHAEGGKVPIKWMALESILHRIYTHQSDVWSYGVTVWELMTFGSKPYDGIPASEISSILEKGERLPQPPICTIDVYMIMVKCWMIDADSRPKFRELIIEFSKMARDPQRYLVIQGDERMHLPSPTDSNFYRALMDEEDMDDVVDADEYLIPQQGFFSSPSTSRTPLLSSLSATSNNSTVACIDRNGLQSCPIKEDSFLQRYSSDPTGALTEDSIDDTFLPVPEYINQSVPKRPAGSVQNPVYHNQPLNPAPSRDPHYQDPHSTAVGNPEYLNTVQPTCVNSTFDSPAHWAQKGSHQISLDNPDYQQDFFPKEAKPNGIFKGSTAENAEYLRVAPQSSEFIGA
# [18] = target: Follistatin-related protein 3 (Homo sapiens) (UniProt O95633); test: compounds binding follistatin-related protein 3 – biochemical, small-molecule microarray, 635 nm fluorescence, primary screen (AID 1105); settings: FSTL3 binding, higher = more signal;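 also: score merges emission near 667 nm and signal to noise per printed spot across three slides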
# Chain of Follistatin-related protein 3 (Homo sapiens) (O95633 whole entry, looked up): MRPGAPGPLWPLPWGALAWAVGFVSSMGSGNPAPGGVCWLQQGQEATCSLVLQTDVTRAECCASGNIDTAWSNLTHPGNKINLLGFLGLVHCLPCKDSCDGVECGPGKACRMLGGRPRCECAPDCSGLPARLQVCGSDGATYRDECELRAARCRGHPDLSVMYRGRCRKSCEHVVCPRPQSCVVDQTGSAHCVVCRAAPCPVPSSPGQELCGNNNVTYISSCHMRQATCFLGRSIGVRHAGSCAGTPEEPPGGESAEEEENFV
# [19] = target: Dickkopf-related protein 1 (Homo sapiens) (UniProt O94907); test: small molecules binding DKK1 protein – biochemical, small-molecule microarray, 635 nm fluorescence scan, primary screen (AID 1106); settings: higher = more signal;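 also: score merges emission near 667 nm with signal to noise over three replicate slides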
# Chain of Dickkopf-related protein 1 (Homo sapiens) (O94907 whole entry, looked up): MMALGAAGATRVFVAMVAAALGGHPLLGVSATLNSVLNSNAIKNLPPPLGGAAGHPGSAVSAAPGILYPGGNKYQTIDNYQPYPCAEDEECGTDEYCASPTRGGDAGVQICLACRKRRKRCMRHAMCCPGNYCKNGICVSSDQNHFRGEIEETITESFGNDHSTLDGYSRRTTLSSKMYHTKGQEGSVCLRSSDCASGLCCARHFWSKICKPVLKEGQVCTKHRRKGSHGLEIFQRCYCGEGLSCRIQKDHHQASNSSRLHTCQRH
# [20] = tested on: Inhibin beta A chain (activin A); test: small molecules binding activin A – biochemical, small-molecule microarray, 635 nm fluorescence scan, primary screen (AID 1107); settings: INHBA, higher = more signal;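 also: mouse activin A protein probed at 4.33 µg/mL on printed slides; score merges bound-protein fluorescence near 667 nm with spot signal-to-noise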
SMILES,composite z-score [1],z-score [2],z-score [3],z-score [4],composite z-score [5],z-score [6],composite z-score [7],composite z-score [8],composite z-score [9],composite z-score [10],composite z-score [11],composite z-score [12],composite z-score [13],z-score [14],composite z-score [15],composite z-score [16],composite z-score [17],composite z-score [18],composite z-score [19],composite z-score [20]
CC(C)[Si]1(C(C)C)OCc2cc(-c3ccc(-c4ccc(Cl)c(Cl)c4)o3)nc(CCc3ccccc3)c21,-0.45,-0.773 (inactive),-3.07 (inactive),0.952 (inactive),0.797,1.15 (inactive),-0.19,0.0365,-0.428,-0.218,0.508,-0.0914,-0.17,-2.1 (inactive),0.187,-0.181,-0.833,0.169,0.32,0.536
C=CCC(OC(C)=O)[C@@H]1[C@@H](N(Cc2ccc(-c3ccccc3)cc2)C(=O)Cc2ccc(F)cc2)c2cc(OCCCO)ccc2N1C(=O)Cc1ccc2ccccc2c1 (stereo not given in full),-0.848,-0.106 (inactive),0.412 (inactive),0.0926 (inactive),2.46,0.708 (inactive),0.385,0.115,0.151,-0.0828,-0.261,-0.0697,0.652,-0.681 (inactive),-0.13,-0.199,-0.113,-0.507,-0.117,1.3
COc1cc(NN2C(C(O)C3CCCCC3)C=CC3C(=O)N(C)C(=O)C32)cc(OC)c1OC (stereo not given),1.48,0.137 (inactive),0.169 (inactive),0.0624 (inactive),3.46,-0.853 (inactive),0.855,-0.0279,1.09,0.186,1.04,1.05,1.1,1.1 (inactive),0.144,1.17,0.203,1.06,-1.47,0.823
Cc1ccc(S[C@]2(C(=O)NC(C)C)CC(=O)N(C(C)C)[C@@H]2c2ccc(CO)cc2I)cc1,0.841,-0.466 (inactive),-0.222 (inactive),-0.294 (inactive),1.53,0.529 (inactive),-0.0654,-0.337,-0.196,-0.144,0.476,0.0345,0.706,-0.714 (inactive),-0.101,-0.498,-0.56,0.298,-0.484,0.904
Cc1ccc(S[C@]2(C(=O)NC(C)C)CC(=O)N(Cc3ccccc3Cl)[C@@H]2c2ccc(CO)cc2)cc1,-0.577,-0.651 (inactive),-1.13 (inactive),-0.072 (inactive),2.06,-1.29 (inactive),0.0425,-0.82,-0.452,-0.227,1.23,0.17,0.865,-0.864 (inactive),-0.465,-0.628,-1.04,-1.2,-1.47,-0.318
CC(=O)n1cc(C(O)C2C=CC3C(=O)N(c4ccccc4)C(=O)C3N2Nc2ccc(C(C)C)cc2)c2ccccc21 (stereo not given),1.22,-0.314 (inactive),0.713 (inactive),0.0496 (inactive),3.27,-0.811 (inactive),0.353,-0.706,1.04,0.0786,1.17,0.389,0.883,0.811 (inactive),0.881,1.1,0.281,0.766,0.076,1.02
